For 1 sequence, binding signal results are on record in article PMC7862700, “An all-to-all approach to the identification of sequence-specific readers for epigenetic DNA modifications on cytosine”.

Test in all cases: DAPPL (digital affinity profiling via proximity ligation, sequencing); 10 mM Tris-HCl pH 7.5, 50 mM NaCl, 1 mM DTT, 4% glycerol, room temperature, 30 min; GST-TFs on glutathione beads, 16-mer random dsDNA library, 0.1% formaldehyde crosslink after washing; high values mean tight binding
For one assay, the target named is T1, FEV (Homo sapiens, UniProt Q99581 1-238).
T1 sequence: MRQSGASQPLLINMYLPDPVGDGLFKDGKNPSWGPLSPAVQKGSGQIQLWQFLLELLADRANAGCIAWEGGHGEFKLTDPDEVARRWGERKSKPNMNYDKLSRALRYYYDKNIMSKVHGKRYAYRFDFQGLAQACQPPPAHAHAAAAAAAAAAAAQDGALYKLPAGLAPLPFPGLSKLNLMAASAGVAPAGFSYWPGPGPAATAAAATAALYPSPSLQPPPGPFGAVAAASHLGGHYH
Particulars: protein: recombinant; tags: N-terminal GST; dsDNA, one strand shown. The essentials:
(§1)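 Pools were built from human transcription factors expressed in yeast as GST fusions, captured on glutathione beads and DNA-barcoded, along with a tag-only sample. Incubation with 200 nmole of a 16-mer random double-stranded DNA library lasted 30 min at room temperature in Tris/NaCl/DTT/glycerol buffer, and was followed by washing, 0.1% formaldehyde crosslinking, proximity ligation, PCR amplification and Illumina NextSeq500 sequencing. Binding signal is the quotient of each hexamer's read frequency for a factor and its frequency for the tag-only sample.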

The target of a further assay is ETV5 (Homo sapiens, UniProt P41161 1-510). The note with it: protein: recombinant; tags: N-terminal GST; dsDNA, one strand shown. The essentials: as §1
The next assay addresses HSF1 (Homo sapiens, UniProt Q00613 1-529). Particulars: protein: recombinant; tags: N-terminal GST; chain copies: 3; dsDNA, one strand shown. The essentials:
as §1

Another assay concerns the target T2, SPIC (Homo sapiens, UniProt Q8N5J4 1-248).
T2 sequence: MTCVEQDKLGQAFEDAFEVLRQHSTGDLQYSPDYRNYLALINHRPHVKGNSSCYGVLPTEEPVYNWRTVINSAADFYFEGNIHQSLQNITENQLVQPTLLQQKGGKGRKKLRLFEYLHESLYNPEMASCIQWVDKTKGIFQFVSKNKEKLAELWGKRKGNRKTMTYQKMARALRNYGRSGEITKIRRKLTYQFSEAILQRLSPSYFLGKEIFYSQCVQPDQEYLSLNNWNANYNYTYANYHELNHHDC
Particulars: protein: recombinant; tags: N-terminal GST; dsDNA, one strand shown. The essentials: as §1

The next assay addresses ELF4 (Homo sapiens, UniProt Q99607 1-663). Particulars: protein: recombinant; tags: N-terminal GST; dsDNA, one strand shown. The essentials: as §1
The target of another assay is T3, ELK4 (Homo sapiens, UniProt P28324-2 1-405).
T3 sequence: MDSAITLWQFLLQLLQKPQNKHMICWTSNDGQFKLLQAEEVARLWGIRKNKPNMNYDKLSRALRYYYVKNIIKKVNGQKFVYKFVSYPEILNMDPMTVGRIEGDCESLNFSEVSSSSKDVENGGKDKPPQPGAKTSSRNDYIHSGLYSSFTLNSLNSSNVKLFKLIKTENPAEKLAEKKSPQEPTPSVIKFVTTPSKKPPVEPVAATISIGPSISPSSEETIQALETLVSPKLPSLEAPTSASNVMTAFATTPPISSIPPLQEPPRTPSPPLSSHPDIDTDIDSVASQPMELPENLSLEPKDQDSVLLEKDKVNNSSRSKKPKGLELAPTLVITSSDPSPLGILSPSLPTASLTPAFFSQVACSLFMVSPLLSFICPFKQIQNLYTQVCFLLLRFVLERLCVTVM
Particulars: protein: recombinant; tags: N-terminal GST; dsDNA, one strand shown. In a few lines:
as §1

For the next assay, the target named is T4, ETV2 (Homo sapiens, UniProt O00321 1-342).
T4 sequence: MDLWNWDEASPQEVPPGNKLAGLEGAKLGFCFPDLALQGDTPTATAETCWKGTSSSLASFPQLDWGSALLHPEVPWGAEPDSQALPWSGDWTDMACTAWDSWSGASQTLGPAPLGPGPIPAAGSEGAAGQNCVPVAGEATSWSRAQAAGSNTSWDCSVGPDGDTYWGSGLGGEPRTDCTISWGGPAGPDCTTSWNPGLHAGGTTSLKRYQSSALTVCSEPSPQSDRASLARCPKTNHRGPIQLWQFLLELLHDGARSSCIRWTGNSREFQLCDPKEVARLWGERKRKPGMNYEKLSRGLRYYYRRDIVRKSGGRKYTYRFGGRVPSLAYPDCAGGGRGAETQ
Particulars: protein: recombinant; tags: N-terminal GST; dsDNA, one strand shown. In a few lines:
as §1

In another assay the target is T5, ELF3 (Homo sapiens, UniProt P78545 1-371).
T5 sequence: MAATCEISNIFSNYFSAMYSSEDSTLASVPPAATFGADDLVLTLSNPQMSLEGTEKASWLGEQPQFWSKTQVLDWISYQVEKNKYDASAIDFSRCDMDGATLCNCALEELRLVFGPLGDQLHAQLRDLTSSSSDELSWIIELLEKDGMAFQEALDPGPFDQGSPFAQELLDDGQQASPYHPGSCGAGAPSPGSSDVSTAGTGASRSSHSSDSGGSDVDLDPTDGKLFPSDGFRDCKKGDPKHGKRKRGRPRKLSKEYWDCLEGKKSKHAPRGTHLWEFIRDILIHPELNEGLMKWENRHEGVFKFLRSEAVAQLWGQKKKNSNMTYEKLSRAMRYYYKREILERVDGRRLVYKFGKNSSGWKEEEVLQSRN
The note with it: protein: recombinant; tags: N-terminal GST; dsDNA, one strand shown. The essentials:
as §1

In the next assay the target is CRX (Homo sapiens, UniProt O43186 1-299). The note with it: protein: recombinant; tags: N-terminal GST; dsDNA, one strand shown. The essentials: as §1
The next assay concerns the target ETV1 (Homo sapiens, UniProt P50549 1-477). Particulars: protein: recombinant; tags: N-terminal GST; dsDNA, one strand shown. In a few lines: as §1
A further assay deals with T6, ERF (Homo sapiens, UniProt P50548 1-548).
T6 sequence: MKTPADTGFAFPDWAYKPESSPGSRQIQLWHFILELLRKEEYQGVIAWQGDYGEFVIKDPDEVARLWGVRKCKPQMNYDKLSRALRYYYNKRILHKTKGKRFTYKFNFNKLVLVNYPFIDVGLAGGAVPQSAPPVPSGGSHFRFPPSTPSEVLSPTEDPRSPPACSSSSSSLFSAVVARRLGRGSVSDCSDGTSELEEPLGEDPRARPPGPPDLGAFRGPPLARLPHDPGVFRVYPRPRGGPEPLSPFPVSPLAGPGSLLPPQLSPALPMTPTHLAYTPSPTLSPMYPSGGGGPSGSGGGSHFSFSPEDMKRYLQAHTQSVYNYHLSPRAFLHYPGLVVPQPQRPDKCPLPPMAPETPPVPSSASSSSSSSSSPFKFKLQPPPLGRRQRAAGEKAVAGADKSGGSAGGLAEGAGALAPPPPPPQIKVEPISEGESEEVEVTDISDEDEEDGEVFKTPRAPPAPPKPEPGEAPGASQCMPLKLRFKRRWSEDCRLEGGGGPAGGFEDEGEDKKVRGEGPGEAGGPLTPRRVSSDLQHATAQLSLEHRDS
The note with it: protein: recombinant; tags: N-terminal GST; dsDNA, one strand shown. In a few lines:
as §1

The target in a further assay is T7, ETV3L (Homo sapiens, UniProt Q6ZN32 1-361).
T7 sequence: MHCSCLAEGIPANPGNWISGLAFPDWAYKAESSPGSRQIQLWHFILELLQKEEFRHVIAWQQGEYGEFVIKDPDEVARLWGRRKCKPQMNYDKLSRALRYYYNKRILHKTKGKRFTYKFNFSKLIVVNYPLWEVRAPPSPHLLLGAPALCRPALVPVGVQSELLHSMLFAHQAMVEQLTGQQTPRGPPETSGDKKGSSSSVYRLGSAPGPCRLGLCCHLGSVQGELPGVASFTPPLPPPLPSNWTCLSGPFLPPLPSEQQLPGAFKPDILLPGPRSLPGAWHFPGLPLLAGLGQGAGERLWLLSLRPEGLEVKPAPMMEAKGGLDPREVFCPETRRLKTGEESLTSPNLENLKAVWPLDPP
The note with it: protein: recombinant; tags: N-terminal GST; dsDNA, one strand shown. The essentials: as §1

A further assay has as its target T8, ETS2 (Homo sapiens, UniProt P15036 1-469).
T8 sequence: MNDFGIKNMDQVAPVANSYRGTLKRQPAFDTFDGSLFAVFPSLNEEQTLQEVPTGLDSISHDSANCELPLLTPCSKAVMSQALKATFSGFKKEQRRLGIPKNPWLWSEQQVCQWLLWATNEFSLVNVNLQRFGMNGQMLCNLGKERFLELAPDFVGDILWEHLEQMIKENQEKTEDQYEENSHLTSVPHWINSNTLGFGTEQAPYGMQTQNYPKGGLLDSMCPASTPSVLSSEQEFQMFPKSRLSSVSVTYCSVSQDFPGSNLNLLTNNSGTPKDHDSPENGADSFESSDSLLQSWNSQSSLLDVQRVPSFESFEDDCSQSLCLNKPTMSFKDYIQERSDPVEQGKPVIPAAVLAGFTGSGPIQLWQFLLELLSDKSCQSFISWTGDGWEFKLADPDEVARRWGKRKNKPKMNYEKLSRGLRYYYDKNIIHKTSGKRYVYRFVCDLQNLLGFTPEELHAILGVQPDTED
Particulars: protein: recombinant; tags: N-terminal GST; dsDNA, one strand shown. The essentials:
as §1

The target in a further assay is T9, SPDEF (Homo sapiens, UniProt O95238 1-335).
T9 sequence: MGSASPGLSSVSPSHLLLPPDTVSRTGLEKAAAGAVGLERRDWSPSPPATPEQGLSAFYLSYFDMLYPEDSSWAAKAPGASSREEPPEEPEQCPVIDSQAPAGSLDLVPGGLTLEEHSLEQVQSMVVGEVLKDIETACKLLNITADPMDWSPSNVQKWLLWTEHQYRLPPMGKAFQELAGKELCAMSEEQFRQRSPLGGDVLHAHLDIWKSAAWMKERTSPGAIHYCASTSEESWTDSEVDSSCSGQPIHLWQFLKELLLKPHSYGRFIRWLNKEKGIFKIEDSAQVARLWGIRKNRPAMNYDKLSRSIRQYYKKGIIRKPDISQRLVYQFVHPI
The note with it: protein: recombinant; tags: N-terminal GST; dsDNA, one strand shown. In a few lines:
as §1

The target in another assay is T10, ETV7 (Homo sapiens, UniProt Q9Y603 1-341).
T10 sequence: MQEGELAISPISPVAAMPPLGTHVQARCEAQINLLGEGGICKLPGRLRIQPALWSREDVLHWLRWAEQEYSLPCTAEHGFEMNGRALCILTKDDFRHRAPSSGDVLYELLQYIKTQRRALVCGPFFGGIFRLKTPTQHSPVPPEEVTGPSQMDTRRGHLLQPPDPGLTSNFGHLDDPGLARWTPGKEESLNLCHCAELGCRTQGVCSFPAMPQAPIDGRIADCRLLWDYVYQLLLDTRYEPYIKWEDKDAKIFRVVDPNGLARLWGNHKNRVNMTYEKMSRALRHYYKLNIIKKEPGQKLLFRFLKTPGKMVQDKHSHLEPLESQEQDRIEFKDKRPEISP
The note with it: protein: recombinant; tags: N-terminal GST; dsDNA, one strand shown. In a few lines:
as §1

The target in the next assay is T11, ELF5 (Homo sapiens, UniProt Q9UKW6-2 1-255).
T11 sequence: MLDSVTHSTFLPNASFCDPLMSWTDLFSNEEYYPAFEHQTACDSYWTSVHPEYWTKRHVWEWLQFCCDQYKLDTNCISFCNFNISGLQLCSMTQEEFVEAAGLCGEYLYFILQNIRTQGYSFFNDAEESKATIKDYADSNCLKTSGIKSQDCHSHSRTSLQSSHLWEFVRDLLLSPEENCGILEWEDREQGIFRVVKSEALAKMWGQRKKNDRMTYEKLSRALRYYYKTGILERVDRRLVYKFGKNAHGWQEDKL
The note with it: protein: recombinant; tags: N-terminal GST; dsDNA, one strand shown. The essentials:
as §1

The target in a further assay is T12, ETV3 (Homo sapiens, UniProt P41162-2 1-143).
T12 sequence: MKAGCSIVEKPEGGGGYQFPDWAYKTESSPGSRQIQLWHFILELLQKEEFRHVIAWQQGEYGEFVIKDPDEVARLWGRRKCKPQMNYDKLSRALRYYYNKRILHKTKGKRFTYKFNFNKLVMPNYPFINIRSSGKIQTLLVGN
Particulars: protein: recombinant; tags: N-terminal GST; dsDNA, one strand shown. In a few lines:
as §1

In another assay the target is ETV6 (Homo sapiens, UniProt P41212 1-452). Particulars: protein: recombinant; tags: N-terminal GST; dsDNA, one strand shown. The essentials: as §1
Chain of ETV6 (P41212 whole entry): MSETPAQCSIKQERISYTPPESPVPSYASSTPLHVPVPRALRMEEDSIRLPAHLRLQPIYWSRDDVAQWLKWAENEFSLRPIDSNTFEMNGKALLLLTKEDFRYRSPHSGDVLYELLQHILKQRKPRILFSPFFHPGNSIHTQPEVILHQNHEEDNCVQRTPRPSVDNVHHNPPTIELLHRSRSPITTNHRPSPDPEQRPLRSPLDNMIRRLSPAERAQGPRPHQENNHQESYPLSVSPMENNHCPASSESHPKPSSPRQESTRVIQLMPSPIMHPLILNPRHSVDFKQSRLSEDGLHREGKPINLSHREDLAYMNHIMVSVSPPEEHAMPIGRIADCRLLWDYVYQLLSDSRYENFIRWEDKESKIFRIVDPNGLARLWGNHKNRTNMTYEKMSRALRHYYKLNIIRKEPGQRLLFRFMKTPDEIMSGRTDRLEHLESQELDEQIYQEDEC

Chain of CRX (O43186 whole entry): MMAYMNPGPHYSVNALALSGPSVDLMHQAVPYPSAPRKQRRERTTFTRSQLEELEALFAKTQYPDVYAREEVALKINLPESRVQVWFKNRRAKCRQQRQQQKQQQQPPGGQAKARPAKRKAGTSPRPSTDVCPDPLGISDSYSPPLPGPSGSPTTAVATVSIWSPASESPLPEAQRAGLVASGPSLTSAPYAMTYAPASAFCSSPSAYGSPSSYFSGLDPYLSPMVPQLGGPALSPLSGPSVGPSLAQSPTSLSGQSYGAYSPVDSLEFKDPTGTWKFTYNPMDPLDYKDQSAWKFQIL
Chain of ETV1 (P50549 whole entry): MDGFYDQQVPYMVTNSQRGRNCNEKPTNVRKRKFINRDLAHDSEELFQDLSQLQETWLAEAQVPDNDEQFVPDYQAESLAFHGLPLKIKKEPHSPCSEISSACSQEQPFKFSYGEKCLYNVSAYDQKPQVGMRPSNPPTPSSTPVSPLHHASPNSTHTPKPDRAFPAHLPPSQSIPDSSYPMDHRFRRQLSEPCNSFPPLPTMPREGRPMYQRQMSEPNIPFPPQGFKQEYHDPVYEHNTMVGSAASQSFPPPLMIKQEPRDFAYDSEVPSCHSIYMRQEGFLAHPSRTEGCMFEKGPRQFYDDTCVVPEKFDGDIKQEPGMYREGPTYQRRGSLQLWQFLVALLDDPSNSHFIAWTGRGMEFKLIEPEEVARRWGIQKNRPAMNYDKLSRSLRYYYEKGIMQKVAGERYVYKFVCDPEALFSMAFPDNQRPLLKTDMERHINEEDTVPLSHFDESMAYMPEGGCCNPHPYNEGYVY
Chain of HSF1 (Q00613 whole entry): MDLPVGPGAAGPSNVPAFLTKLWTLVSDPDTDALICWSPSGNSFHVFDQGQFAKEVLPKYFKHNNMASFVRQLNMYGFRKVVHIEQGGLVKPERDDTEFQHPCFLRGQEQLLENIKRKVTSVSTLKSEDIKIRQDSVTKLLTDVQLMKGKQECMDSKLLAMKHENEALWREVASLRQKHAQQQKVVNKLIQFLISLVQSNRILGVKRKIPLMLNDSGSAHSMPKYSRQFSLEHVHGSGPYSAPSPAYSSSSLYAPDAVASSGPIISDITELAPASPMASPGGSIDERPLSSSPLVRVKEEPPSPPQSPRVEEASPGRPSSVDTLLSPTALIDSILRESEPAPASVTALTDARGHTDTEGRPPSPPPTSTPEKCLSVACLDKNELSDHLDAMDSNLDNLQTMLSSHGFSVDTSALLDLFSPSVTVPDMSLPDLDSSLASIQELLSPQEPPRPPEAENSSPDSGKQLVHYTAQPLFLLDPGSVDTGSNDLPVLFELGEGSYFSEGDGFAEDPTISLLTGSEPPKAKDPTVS
Chain of ELF4 (Q99607 whole entry): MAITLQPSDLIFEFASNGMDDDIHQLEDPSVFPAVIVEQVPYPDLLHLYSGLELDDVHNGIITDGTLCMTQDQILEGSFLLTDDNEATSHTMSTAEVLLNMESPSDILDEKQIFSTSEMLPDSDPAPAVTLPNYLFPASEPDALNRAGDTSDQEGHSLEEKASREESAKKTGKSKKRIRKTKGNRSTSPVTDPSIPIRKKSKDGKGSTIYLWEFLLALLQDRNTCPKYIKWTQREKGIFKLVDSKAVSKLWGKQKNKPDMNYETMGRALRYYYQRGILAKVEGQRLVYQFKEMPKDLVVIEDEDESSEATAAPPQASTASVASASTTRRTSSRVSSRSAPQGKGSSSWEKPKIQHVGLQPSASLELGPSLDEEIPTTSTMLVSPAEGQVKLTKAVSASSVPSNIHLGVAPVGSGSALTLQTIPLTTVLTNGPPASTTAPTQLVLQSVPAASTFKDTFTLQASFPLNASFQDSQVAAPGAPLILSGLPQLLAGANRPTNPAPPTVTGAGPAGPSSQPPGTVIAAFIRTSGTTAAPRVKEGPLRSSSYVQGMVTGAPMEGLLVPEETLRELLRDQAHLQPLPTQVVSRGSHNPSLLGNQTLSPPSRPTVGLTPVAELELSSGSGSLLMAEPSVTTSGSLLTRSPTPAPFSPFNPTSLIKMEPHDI
Chain of ETV5 (P41161 whole entry): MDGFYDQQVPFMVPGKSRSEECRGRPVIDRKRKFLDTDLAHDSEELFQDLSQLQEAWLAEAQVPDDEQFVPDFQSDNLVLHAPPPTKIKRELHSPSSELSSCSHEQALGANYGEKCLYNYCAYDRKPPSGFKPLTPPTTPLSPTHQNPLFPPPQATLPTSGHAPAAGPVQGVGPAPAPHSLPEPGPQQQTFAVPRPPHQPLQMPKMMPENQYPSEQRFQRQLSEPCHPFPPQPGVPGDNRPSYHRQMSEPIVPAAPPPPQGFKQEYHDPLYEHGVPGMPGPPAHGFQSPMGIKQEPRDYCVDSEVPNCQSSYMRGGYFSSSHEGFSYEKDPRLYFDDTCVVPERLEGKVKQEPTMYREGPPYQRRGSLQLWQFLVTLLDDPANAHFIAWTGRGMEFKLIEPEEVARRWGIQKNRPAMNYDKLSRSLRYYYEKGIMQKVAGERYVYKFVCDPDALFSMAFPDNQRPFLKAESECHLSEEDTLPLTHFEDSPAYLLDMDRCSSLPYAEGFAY

As to GCTTCG, the binding signal was 1.26 fold enrichment (6-mer frequency, TF over GST control) with FEV; 1.29 fold enrichment (6-mer frequency, TF over GST control) in the assay with ETV5; 1.6 fold enrichment (6-mer frequency, TF over GST control) with HSF1; 1.17 fold enrichment (6-mer frequency, TF over GST control) in the assay with SPIC; 1.26 fold enrichment (6-mer frequency, TF over GST control) with ELF4; 1.38 fold enrichment (6-mer frequency, TF over GST control) with ELK4. Besides, the binding signal was 1.33 fold enrichment (6-mer frequency, TF over GST control) in the assay with ETV2; 1.47 fold enrichment (6-mer frequency, TF over GST control) with ELF3; 1.25 fold enrichment (6-mer frequency, TF over GST control) with CRX; 1.29 fold enrichment (6-mer frequency, TF over GST control) with ETV1; 1.56 fold enrichment (6-mer frequency, TF over GST control) with ERF; 1.31 fold enrichment (6-mer frequency, TF over GST control) with ETV3L. Also, the binding signal with ETS2 was 1.32 fold enrichment (6-mer frequency, TF over GST control); with SPDEF it was 1.35 fold enrichment (6-mer frequency, TF over GST control); with ETV7, 1.44 fold enrichment (6-mer frequency, TF over GST control); with ELF5 it was 1.3 fold enrichment (6-mer frequency, TF over GST control); with ETV3, 1.37 fold enrichment (6-mer frequency, TF over GST control); with ETV6 it was 1.29 fold enrichment (6-mer frequency, TF over GST control).
